# Out of some 420,000 compounds screened, about 50,000 (12%) were called active. Another 26% or so got no clear call; they are omitted. Calls come from the whole dose curve; as a rule, active = well fitted inhibition curve with a large enough effect; inconclusive = small, poorly fitted or top-dose-only effect; inactive = flat fitted curve, though single readings scatter. The list comes from a sample in which actives are over-represented; it also holds similar structures and randomly drawn compounds.
# Assay: qHTS for Inhibitors of human tyrosyl-DNA phosphodiesterase 1 (TDP1): qHTS in cells in presence of CPT; note: nearly all actives have a fitted effect of over 55% in size
# Conditions: chicken DT40 Tdp1-/-;hTDP1 cells + 20 nM CPT, ATP luminescence, 48 h; series mostly up to 46.2 µM; activity change, negative = growth inhibition: at the top concentration
# How it was run: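 Cell growth measured by CellTiter-Glo luminescence after a minimum 48 h, 37 C compound exposure with 20 nM CPT in Tdp1-knockout DT40 cells stably expressing hTDP1, seeded 400/well; qHTS titration format.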
# % is set by controls: 0 for no effect and ±100 for the full control effect; potency is the fitted concentration of half-maximal effect.
Structure (SMILES),"activity change, negative = growth inhibition",Potency
COc1cc(C(=O)NCc2nnc(SCC(=O)Nc3nc4ccc(C)cc4s3)o2)cc(OC)c1OC,,4.11 µM (active)
CC1(C)CCCC2=C1CC1C(=O)N(c3ccccc3)C(=O)C1C2 (stereo not given),-11.4% (inactive),
CC(C)Cn1cc(-c2cncc3nccn23)cn1,5.95% (inactive),
CC(C)CC(=O)Nc1ccc(Cc2ccncc2)cc1,-22.1% (inactive),
O=C1CC(=O)Nc2cc(S(=O)(=O)N3CCN(c4cccc(C(F)(F)F)c4)CC3)ccc2N1,5.71% (inactive),
CN1CCN(S(=O)(=O)c2cccc(C(=O)Nc3cccc(S(N)(=O)=O)c3)c2)CC1,-3.98% (inactive),
COc1cc(C(CCN2CCN(c3ccccc3)CC2)c2c(OC)cc(OC)c3ccc(=O)oc23)cc(OC)c1OC (stereo not given),,23.1 µM (active)
O=C(O)c1ccccc1-c1ccccc1C(=O)Nc1cccc2ccccc12,1.67% (inactive),
Cc1ccc(NC(=O)CN(C)Cc2ccc(F)cc2)c([N+](=O)[O-])c1,-19.4% (inactive),
COc1cccc(C(=O)Nc2cc3c(cc2Br)OCCCO3)c1,-23% (inactive),
Cn1c(=O)c2c(nc(Oc3ccc(C#N)cc3)n2Cc2ccc(Cl)cc2Cl)n(C)c1=O,-12.4% (inactive),
Cc1cccc(NC(=O)CSc2nc3c(oc4ccccc43)c(=O)n2-c2ccc(F)cc2)c1,-21.8% (inactive),
Cc1ccc(C(=O)OCC(=O)N2CC(C)CC(C)C2)cc1S(=O)(=O)N1CCCCC1 (stereo not given),-15.4% (inactive),
NC(=O)c1ncn([C@@H]2O[C@H](CNCc3cnc(N4CCOCC4)s3)[C@@H](O)[C@H]2O)n1,1.26% (inactive),
Cc1sc2c(c1C)c(=O)n(-c1ccccc1)c(=O)n2CC(=O)NCC1CCCO1 (stereo not given),-3.05% (inactive),
CCOc1ccc(NC(=O)CSc2c3c(nc4ccccc24)CCCC3)cc1,,16.4 µM (active)
Cc1ccc(S(=O)(=O)N2CC[C@H]3[C@@H](C2)C(=O)C[C@@H](c2ccccc2)N3S(=O)(=O)c2ccc(C)cc2)cc1,-12.4% (inactive),
O=c1c(/C=N/O)coc2ccc(Cl)cc12,14.6% (inactive),
CCOC(=O)c1cc2c(n(-c3ccc(C)cc3)c1=O)CCCC2=O,-0.219% (inactive),
Cc1cccc(-n2c(=O)c3c(c4cc(C)ccc4n3C)n(CC(=O)Nc3ccccc3Cl)c2=O)c1,0.458% (inactive),
Cc1ccccc1CN1CCNC(=O)C1CC(=O)NCCC1=CCCCC1 (stereo not given),13% (inactive),
O=C(OCCN1C(=O)c2ccccc2C1=O)[C@@H]1CC(O)CN1S(=O)(=O)c1ccccc1[N+](=O)[O-] (stereo not given in full),-7.37% (inactive),
O=C1CCC(C(=O)N2CCC(O)(c3ccccc3)CC2)CN1CCc1ccccc1 (stereo not given),-4.28% (inactive),
Cc1cccc(N2CCN(C3=C(c4ccccc4)C(=O)c4ccccc43)CC2)c1C,,7.31 µM (active)
O=C(c1ccc2c(c1)N(Cc1ccccc1)C(=O)c1ccccc1S2(=O)=O)N1CCCC1,,11.6 µM (active)
COC(=O)c1scc(-c2ccc(C)cc2)c1S(=O)(=O)Nc1cc(Cl)c(OC)cc1OC,,13 µM (active)
Cc1ccc(S(=O)(=O)c2nnn3c2nc(N2CCN(c4ccccn4)CC2)c2ccccc23)cc1,-4.25% (inactive),
CCOC(=O)C1CCN(C(c2cc3cc(C)cc(C)c3[nH]c2=O)c2nnnn2C2CCCCC2)CC1 (stereo not given),-25.1% (inactive),
Cc1ccc2c(=O)cc(C(=O)Nc3sc4c(c3C(=O)NCc3cccnc3)CCCC4)oc2c1,3% (inactive),
Cc1ccc(Nc2cc(=O)n(C3CCCCC3)c(=O)[nH]2)cc1C,-15.9% (inactive),

# Source: PubChem BioAssay AID686979 (National Center for Advancing Translational Sciences (NCATS), 2013)
